Screens from PubChem BioAssay.
CaV13 ICDI inh – Primary screen for inhibitors of IQ motif and Ca2+-dependent inactivation inhibitor domain binding in CACNA1D, Förster resonance energy transfer in living cells, …. inhibition, % at 12.3 µM. 340,000 tested, 0.098% active. HEK cells, CFP/YFP FRET ICDI-IQ, plate reader, 10 min; percent FRET-ratio fall versus neutral wells;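 active means mean replicate inhibition of at least 30% and at least 1% of replicates passing that level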;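 further: 0% = median of the neutral control wells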
VLA-4 inh – inhibition in a human VLA-4 binding assay. P13612. VLA-4 expressing cells, ligand binding flow cytometry. inhibition, % (about 7 µM as worked out from the volumes in the protocol). 330,000 tested, 0.2% active. AID 2557; in the data active means inhibition above about 50%
Exocytosis inh – lytic granule exocytosis inhibition | TALL-104 LAMP-1 surface exposure, flow cytometry; cells stimulated with thapsigargin and PMA | inhibition, % at 10 µM | 360,000 tested, 0.66% active | AID 651702;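 active means inhibition above about 55%, limit read from the data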
ABCB6 inh 2 – blocks the human ABCB6 transporter; Q9NP58; K562-ABCB6 porphyrin accumulation, flow cytometry, 1 h; hits give low values; fluorescence ratio to DMSO, % at 10 µM; 360,000 tested, 0.19% active;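 active means fluorescence ratio to DMSO below 75%, the collection mean minus 3 SD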;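 further: signal is porphyrin accumulated inside mitochondria; 100% equals median channel fluorescence of DMSO control wells; lower ratio means ABCB6 inhibition with less porphyrin fluorescence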
The depositor's hits bear a star; i = inactive; . = not tested or not shown; + = active, no number. Compounds with a hit are over-represented: about 1.1% of the library has one in this group of screens.

SMILES | CaV13 ICDI inh | VLA-4 inh | Exocytosis inh | ABCB6 inh 2
Cc1c(-c2ccccc2)oc2c(C(=O)N3CCN(c4ccc([N+](=O)[O-])cc4)CC3)cccc2c1=O | -5 | 4 | 90* | 105
C=CC(=O)N1C/C(=C/c2ccc(F)cc2)C(=O)/C(=C\c2ccc(F)cc2)C1 | -6 | . | 94* | 93
CC(=NNc1nc2ccccc2s1)c1ncccn1 | -2 | . | 102* | 106
S=C(NCc1ccccc1)C(=S)NCc1ccccc1 | -7 | . | 97* | 96
CCOC(=O)C1CCN(C(=O)COC(=O)CNC(=O)c2ccc(C(C)(C)C)cc2)CC1 | -3 | 4 | -16 | 100
O=C(CCc1nc2ccccc2s1)OCc1ccccc1F | -3 | 15 | 1 | 97
N#C/C(=C\c1ccc(N2CCOCC2)o1)c1ccccc1 | -9 | -9 | 63* | 105
COC(=O)c1ccccc1N/C=C1\CCc2c(c(C)nn2-c2ccccn2)C1=O | . | -16 | 65* | 89
C[C@H](c1ccccc1)N1C[C@@H](COCc2ccccc2)Oc2cccc(N3CCCC3)c2S1(=O)=O | -4 | . | . | .
COc1ccc(OC)c2cc3ccccc3cc12 | -7 | . | 104* | 110
Nc1ccc2c(c1)C(=O)C(=O)c1ccccc1-2 | . | -2 | 51 | 113
CCN(CC)c1ccc(NC2=C(Cl)C(=O)c3ccccc3C2=O)cc1 | . | 54* | 67* | 92
COc1ccc(C2C3=C(CCCC3=O)N(CC(=O)O)C3=C2C(=O)CCC3)cc1Br | 0 | . | -3 | 99
O=C(Nc1ccc(NC(=O)C2CC2)cn1)c1ccccc1 | -2 | 9 | -6 | 101
Cc1cc(C)c2c(=O)n(CC(=O)N3CCC(N4CCCCC4)CC3)sc2n1 | -10 | -4 | -1 | 94
O=C1C(Cl)=C(Nc2ccc(O)cc2)C(=O)c2ccccc21 | -7 | 34 | 70* | 66*
CCc1ccccc1NC(=O)C1C2C=CC(O2)C1C(=O)O (stereo not given) | -4 | 7 | -10 | 102
COC(=O)c1c(-c2ccc(OC)cc2)c2c(c3c4cc(F)ccc4n(S(=O)(=O)c4ccc(C)cc4)c13)C(=O)N(C)C2 | -9 | . | . | .
COc1ccc([C@@H]2CC=C(C(=O)O)[C@H](c3ccc(Cl)cc3)N2S(=O)(=O)c2ccccc2C)cc1 | -24 | 2 | -1 | 104
Cc1cc(N2CCCC2)c(F)cc1/C=C\[N+](=O)[O-] | -117 | . | 74* | 128
CC1CN(CC(O)COC(c2ccc(Cl)cc2)c2ccc(Cl)cc2)CC(C)O1 (stereo not given) | -18 | 2 | 1 | 97
CCOc1cc(C2Nc3ccccc3NC3=C2C(=O)CC(C)(C)C3)ccc1O (stereo not given) | -22 | -4 | -2 | 130
CC1(C)CCc2cc(-c3ccnc(=S)[nH]3)ccc2O1 | -16 | 3 | -4 | 98
CC1(C)Nc2cccc3cccc(c23)N1 | -9 | . | 63* | 96
CC(C)(C)c1cc(C(c2cccnc2)N2CCN(CCO)CC2)cc(C(C)(C)C)c1O (stereo not given) | -8 | 50* | 45 | 97
SMILES | CaV13 ICDI inh | VLA-4 inh | Exocytosis inh | ABCB6 inh 2
COc1cccc(/C=N/NC(=O)c2ccc(-c3ccccc3)cc2)c1O | -2 | 14 | 59* | 100
CC1(C)CC[C@]2(C(=O)O)CC[C@]3(C)C(=CCC4[C@@]5(C)CC[C@H](O)C(C)(C)C5CC[C@]43C)C2C1 (stereo not given in full) | -6 | 9 | 56* | 95
Cc1ccccc1NC(=O)CN1CCC(C(=O)c2ccc3c(c2)OCCO3)CC1 | -4 | 2 | 17 | 103
O=[N+]([O-])c1cc(-c2ncccn2)c([N+](=O)[O-])s1 | -3 | -1 | 78* | 104
COc1cc(CNc2ncnc3c2[nH]c2ccc(C)cc23)cc(OC)c1 | -2 | -2 | 56* | 95
COc1ccc(/C=N\NC(=O)c2sccc2C)cc1Cn1nc(C)cc1C | -3 | 7 | -1 | 99
CCOC(=O)c1c2ccc(OCC(=O)NN)cc2n2ccccc12 | + | 11 | 5 | 102
CCN1C(=O)/C(=C/c2ccc(C)o2)N(C)C1=S | -17 | i | 58* | 101
COc1ccc(NC(=O)/C(C#N)=C/c2ccc[nH]2)c(OC)c1 | -10 | -18 | 0 | 104
CC(C)c1ccc(NC(=O)C2Cc3c(-c4cccc(F)c4)ccnc3O2)cc1 (stereo not given) | -3 | . | 17 | 97
Clc1cccc(CN2CCN(Cc3nc(CCc4ccccc4)no3)CC2)c1 | + | 1 | 4 | 99
[O-]/[N+](=C/c1ccccc1)c1ccccc1 | 45* | 17 | 9 | 101
O=C(COC(=O)c1cnccn1)NCCc1ccccc1 | -2 | -2 | 1 | 98
COC(=O)c1cc2c(c3c4cc(C)ccc4n(S(=O)(=O)c4ccc(OC)cc4)c13)C(=O)N(Cc1ccc(C(F)(F)F)cc1)C2 | -12 | . | . | .
CCOc1ccc(S(=O)(=O)Nc2ccc(C(=O)N(CC)CC(=O)NCc3cccs3)cc2)cc1 | 55* | . | -5 | 102
CCN(CC)c1ccc(-c2nnc(SCC(=O)Nc3ccccc3C#N)n2-c2ccccc2)cc1 | . | 0 | 88* | 95
COC(=O)[C@]12C[C@H](CC(=O)N3CCC(c4ccccc4)CC3)C(=O)N(Cc3ccccc3)C1=C[C@H](C(C)(C)C)O[C@@H]2C | -9 | . | . | .
COC(=O)C1CCN(C(=O)Nc2ccccc2)CC1 | 0 | -10 | 4 | 104
COc1ccc(NC(=O)C(c2cc3c(cc2[N+](=O)[O-])OCO3)N(C)c2ccccc2)cc1 (stereo not given) | -2 | 0 | 2 | 102
O=C(CS(=O)c1ccc(C(F)(F)F)cc1[N+](=O)[O-])Oc1ccccc1 (stereo not given) | -5 | 25 | 56* | 99
COc1cc(/C=C/c2nc(-c3ccccc3O)n[nH]2)cc(OC)c1OC | -5 | 3 | 98* | 94
NC(=S)N/N=C/c1ccc(-c2ccccc2)o1 | -7 | -7 | 91* | 101
CN(c1cccnc1)c1ccc(NC(=O)CCc2c[nH]c3ccccc23)cc1Br | -2 | . | . | .
O=C(COc1ccccc1)NS(=O)(=O)c1ccccc1 | -4 | 3 | 6 | 100
Cc1ccccc1NC(=O)N(C)[C@H]1C[C@H]2c3[nH]c4c(-c5ccccc5)cccc4c3CCN2C(=O)[C@H]1[C@H](C)O | -4 | . | . | .
Cc1ccc([N+](=O)[O-])cc1N/C=C1\CCc2ccccc2C1=O | -5 | 5 | 57* | 95
CCCCOCCCNC(=O)C[C@H]1C[C@@]2(C(=O)OC)C(=C[C@H](C(C)(C)C)O[C@@H]2C)N(Cc2ccc3c(c2)OCO3)C1=O | -8 | . | . | .
CN1C(=O)c2cccc3c(S(=O)(=O)N(C)C)ccc1c23 | -7 | 1 | -8 | 89
